From PubChem BioAssay (NCI) come the findings set out here.

Each structure is given as a SMILES string. Values joined by “and” are separate entries in the source; they are usually repeats but may differ in a detail not shown here. Equal entries are not always repeated. About 83,000 compounds went through this panel and 20% of them were active in at least one assay; those are over-represented in the sample as a whole.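 Results are percent growth after 48 hours of single-concentration exposure. 100 means growth as in untreated cells, lower positive values show inhibition; negative values down to -100 show cell death.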 A number with no mark means an inactive call. Active and inactive are the calls of the source. The calls were made as follows: active = growth percent below 10; inactive = the rest.

In this experiment the test system is MDA-MB-468 breast. The experiment in a line: NCI-60 one-dose screen, 48 h (100 = growth as untreated, 0 = no growth, -100 = all killed). The conditions noted are these: 10 µM unless noted.
As for `C=C(C)[C@@H]1CC[C@]2(C(N)=O)CC[C@]3(C)[C@H](CC[C@@H]4[C@@]5(C)C/C(=C/c6cccnc6)[C@H](O)C(C)(C)[C@@H]5CC[C@]43C)[C@@H]12`, the growth is 23.6% [100 µM].
With `Nc1cc(F)ccc1NC(=O)c1ccc(NC(=O)C/C=C/c2cccnc2)cn1`, the growth is -27.4% (active).
`C#CCOC(=O)Nc1ccccc1`: the growth is 117%.
On to `COc1ccc(/C=C2/SC(=Nc3c(C)nn(-c4ccccc4)c3N)NC2=O)cc1`, for which the growth was 7.17% (active).
In the case of `N#CCCc1ccc(O)cc1`, the growth was 104%.
On to `O=S(=O)(Cc1cccc2c(CS(=O)(=O)c3ccc(Cl)cc3)cccc12)c1ccc(Cl)cc1`, for which the growth was 97%.
With `O=C(O)c1ccc(-c2nn(-c3ccc(C(=O)O)cc3)cc2/C=N/Nc2c(F)c(F)cc(F)c2F)cc1`, the growth was 117%.
`COc1ccc(-c2nnc(SCC(=O)Nc3ccc(/C(C)=N\O)cc3)n2-c2ccccc2)cc1OC`: the growth is 78.5%.
On to `CC[C@H]1OC(=O)[C@H](C)[C@@H](O[C@H]2C[C@@](C)(OC)[C@@H](O)[C@H](C)O2)[C@H](C)[C@@H](O[C@@H]2O[C@H](C)C[C@H](N(C)C)[C@H]2O)[C@](C)(O)C[C@H](C)CN(C)[C@H](C)[C@@H](O)[C@]1(C)O`, for which the growth was 86.7%.
Next, `O=S(=O)(NCCNc1cc(-c2cn(-c3ccccc3)nc2-c2ccccc2)ccn1)c1ccc(F)cc1`: 58%; `COc1ccc(-c2nc(/C=N/Nc3cc(C)nc4ccc(Br)cc34)c(C)o2)cc1`: -78.9% (active).
For the molecule `O=C(N/N=C/c1cc2ccccc2n2nnnc12)Nc1ccccc1`, the growth is 98.3%.
Under `O=C(/C(=C\c1ccc([N+](=O)[O-])cc1)S(=O)Cc1ccc(Cl)cc1)c1ccc(Cl)cc1` (stereo not given) stands 74%.
On to `O=C(NCCCNc1nccc(-n2ccc3cccnc32)n1)c1c(F)cccc1F`, for which the growth is 101%.
As for `COc1cc(-c2n[nH]nc2-c2ccccn2)cc(OC)c1OC`, the growth is 104%.
Under `c1ccc(-c2nnc(Nc3nnc(-c4ccccc4)s3)s2)cc1` stands 107%.
As to `COc1cc2oc(-c3cccc(NC(=O)c4cc(NC(=O)[C@H](C)NC(=O)OC(C)(C)C)ccc4C)c3)cc(=O)c2c(OC)c1OC`, the growth was 84.3%.
Turning to `O=[N+]([O-])c1ccc(N/N=C(\C(=N/Nc2ccc([N+](=O)[O-])cc2[N+](=O)[O-])c2ccccc2)c2ccccc2)c([N+](=O)[O-])c1`, the growth was 86.4%.
Take `O=c1[nH]nnc2c1ncn2C1OC(CO)C(O)C1O` (stereo not given): the growth was 40.1%.
For `COc1ccc(OC)c(/C=C2\Oc3cc(OCCN4CCC(Cc5ccccc5)CC4)ccc3C2=O)c1`, the growth was 64.8%.
Under `CCOC(=O)c1c(C)nc2c(c1N)/C(=C/c1ccc[nH]1)C(=O)N2Cc1ccc(C(F)(F)F)cc1` stands 58.7%.
Regarding `CC(=O)O[C@H]1CC[C@]2(C)[C@H]3CC[C@@H]4[C@H]5[C@H](C(C)C)CC[C@]5(C(=O)OCC(CO)(CO)N=C(N)N)CC[C@@]4(C)[C@]3(C)CC[C@H]2C1(C)C`, the growth was -25.5% (active).
Consider `O=C1/C(=C\c2cccn2Cc2ccc(Cl)cc2)c2ccccc2N1c1c(Cl)cccc1Cl`, for which the growth was -27.9% (active).
`O=C(/C=C/c1cccnc1)c1ccccc1`: the growth was 99.2%.
On to `N=C(N)c1ccc(-c2ccc(-c3ccc(-c4cccs4)s3)s2)cc1F`, for which the growth was 79.5%.
On to `O=C(CSc1nc2ccccc2[nH]1)Nc1ccc(-c2nc3ccccc3s2)c(Cl)c1`, for which the growth was 26.5%.
With `C[N+](C)(C)C(=O)c1ccccc1`, the growth was 101%.
For `Cn1cc(-c2nc(-c3c[nH]c4ncccc34)cs2)c2cc(Br)ccc21`, the growth was 5.22% (active).
For `O=S(=O)(Oc1ccc(-c2nnc(Nc3ccccc3)s2)cc1)C(F)(F)C(F)(F)C(F)(F)C(F)(F)C(F)(F)C(F)(F)F`, the growth is 99.8%.
`Cc1ccc(N2C3c4ccccc4N(S(=O)(=O)c4ccc(C)cc4)C2c2ccccc2N3S(=O)(=O)c2ccc(C)cc2)cc1`: the growth was 120%.
Consider `COC(=O)/C=C1\S/C(=N\Nc2ccc([N+](=O)[O-])cc2[N+](=O)[O-])N(C2CCCCC2)C1=O`, for which the growth was 45.1%.
In the case of `CN1C(=O)N2CN3CCCN(C3)CN3C(=S)NC1C23` (stereo not given), the growth is 102%.
Next, `COc1ccccc1C(C)=O`: 108% and 111%; `Cc1nc(/N=C(\N)NC(=O)Nc2cccc([N+](=O)[O-])c2)sc1C`: 11.6%; `COC1CCC(N2C(=O)CNc3ncc(-c4ccc(C(C)(C)O)nc4)nc32)CC1` (stereo not given): -25.2% (active).
`O=C(/C=C/c1cn(-c2ccccc2)nc1-c1ccccc1)OCc1cn(-c2cccc([N+](=O)[O-])c2)nn1`: the growth is 107%.
`COc1cc(-c2nc(SCC(C)C)nc(Nc3cccc4ccccc34)c2C#N)cc(OC)c1OC`: the growth is 116%.
In the case of `c1ccc(-c2nc(Nc3nccnn3)c3ccccc3n2)cc1`, the growth was 83.5%.
Next, `COc1ccc(C2CC(=O)c3c(O)c(OC)c(OC)c(OC)c3O2)cc1O` (stereo not given): 8.92% (active); `COc1ccc(C(=O)Nn2c(NCC(=O)N3c4ccccc4Sc4ccccc43)nnc2-c2ccc(O)cc2)cc1`: 107%.
